Test [1] can be described thus: resazurin metabolic signal in HepG2 cells – cell-based, resazurin fluorescence, 24 h, PK04 Diversity Set, profiling panel (AID 1172). Note: test concentration not given here. Conditions: HepG2 viability, higher = more signal. On the technique in general: The colour change of resazurin is a common sign of viable cells or microbes.
The nature of test [2]: budding yeast growth changes without added modifier – OD600, strain BY4716, 24 h, basal condition, primary screen (AID 1173). Particulars: S. cerevisiae BY4716 growth, OD600, 24 h; higher = more signal, called active from +8 up or from −8 down.
The nature of test [3]: viability profiling in MM1S myeloma cells – cell-based, resazurin fluorescence, basal, 24 h, PK04 Diversity Set, profiling panel (AID 1174).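 Note: MM1S multiple myeloma cell line; test concentration not given here.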 Conditions: higher = more signal, called active from +8 up or from −8 down.
Test [4] concerns the target Dihydroorotate dehydrogenase (quinone), mitochondrial (Plasmodium falciparum (isolate 3D7)) (UniProt Q08210). Description: inhibition of P. falciparum DHODH – biochemical, C-terminal His tag, absorbance 600 nm, primary screen (AID 1175).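 Note: recombinant parasite enzyme with a five histidine tag at its C terminus; test concentration not given here.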 Particulars: PfDHODH enzyme, DCIP absorbance 600 nm; higher = more signal, called active from +8 up or from −8 down.
The nature of test [5]: inhibition of PAO1 biofilm formation – strain PAO1, LB-PBS medium, absorbance 600 nm, primary screen (AID 1176). Note: test concentration not given here. Conditions: P. aeruginosa PAO1 growth/biofilm, A600, 12 h; higher = more signal.
The nature of test [6]: growth modulation of vineyard yeast isolate – strain RM11-1a, OD600, basal, 24 h, primary screen (AID 1177).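 Note: cultures grown under basal conditions with no added stressor; test concentration not given here.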 Conditions: S. cerevisiae RM11-1a growth, OD600, 24 h; higher = more signal, called active from +8 up or from −8 down.
Test [7] can be described thus: growth of efflux-deficient E. coli DRC39 – strain DRC39, OD650, 24 h, E. coli filamentation inducers, primary screen (AID 1178).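 Note: growth measured as culture turbidity by optical density at 650 nm; test concentration not given here.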 Particulars: E. coli DRC39 acrAB, higher = more signal, called active from +8 up or from −8 down.
Test [8] can be described thus: growth of efflux-deficient E. coli DRC39 – strain DRC39, OD650, 48 h, E. coli filamentation inducers, primary screen (AID 1179).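 Note: screen aims at cell division blockers that make cells filament.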 Conditions: E. coli DRC39 delta-acrAB growth, higher = more signal, called active from +8 up or from −8 down.
The nature of test [9]: viability profiling in RPMI8226 myeloma cells – cell-based, resazurin fluorescence, basal, 24 h, PK04 Diversity Set, profiling panel (AID 1180).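 Note: RPMI8826 multiple myeloma cell line at 5000 cells per well; test concentration not given here.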 Particulars: higher = more signal.
Test [10] deals with E3 ubiquitin-protein ligase XIAP (Homo sapiens) (UniProt P98170). Description: small molecules binding XIAP protein – biophysical, small-molecule microarray, fluorescence 635 nm, primary screen (AID 1181).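 Note: score merges 667 nm emission and signal to noise over triplicate slides.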 Conditions: higher = more signal.

Activity calls are given as the source filed them. Unless noted, the rule behind the calls is not given here.

Sequence of Dihydroorotate dehydrogenase (quinone), mitochondrial (Plasmodium falciparum (isolate 3D7)) (Q08210 whole entry, looked up): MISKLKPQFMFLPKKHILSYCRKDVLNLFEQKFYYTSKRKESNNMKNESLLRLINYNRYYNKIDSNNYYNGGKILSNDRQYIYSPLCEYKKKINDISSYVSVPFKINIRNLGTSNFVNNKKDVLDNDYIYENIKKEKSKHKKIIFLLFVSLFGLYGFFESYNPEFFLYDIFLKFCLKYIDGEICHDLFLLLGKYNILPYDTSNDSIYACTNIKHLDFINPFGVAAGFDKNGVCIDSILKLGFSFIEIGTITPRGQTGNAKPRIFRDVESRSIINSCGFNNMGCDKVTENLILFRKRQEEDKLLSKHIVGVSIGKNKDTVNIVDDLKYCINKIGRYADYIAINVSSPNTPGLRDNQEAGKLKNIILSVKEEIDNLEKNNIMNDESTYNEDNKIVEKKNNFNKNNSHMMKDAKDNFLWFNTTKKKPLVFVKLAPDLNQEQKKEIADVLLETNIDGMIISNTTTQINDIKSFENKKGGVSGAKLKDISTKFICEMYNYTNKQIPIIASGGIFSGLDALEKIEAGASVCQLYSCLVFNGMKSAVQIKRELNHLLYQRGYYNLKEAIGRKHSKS
Sequence of E3 ubiquitin-protein ligase XIAP (Homo sapiens) (P98170 whole entry, looked up): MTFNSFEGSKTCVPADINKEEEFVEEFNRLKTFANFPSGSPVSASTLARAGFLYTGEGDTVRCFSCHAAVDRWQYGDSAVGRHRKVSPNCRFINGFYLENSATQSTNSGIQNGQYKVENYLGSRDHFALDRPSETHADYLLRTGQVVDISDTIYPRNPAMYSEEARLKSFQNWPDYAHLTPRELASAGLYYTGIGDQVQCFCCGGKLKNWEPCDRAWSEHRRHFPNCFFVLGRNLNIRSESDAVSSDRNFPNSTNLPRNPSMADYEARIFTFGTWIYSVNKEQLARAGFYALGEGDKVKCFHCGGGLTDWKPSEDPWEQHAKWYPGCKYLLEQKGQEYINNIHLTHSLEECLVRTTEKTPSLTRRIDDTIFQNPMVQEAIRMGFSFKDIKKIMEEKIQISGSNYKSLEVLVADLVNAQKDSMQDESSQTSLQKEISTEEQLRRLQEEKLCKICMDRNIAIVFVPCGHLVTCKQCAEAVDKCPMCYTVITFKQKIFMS

Consider `C=C(CCCC)/C(=C/C[C@H](OC(=O)c1ccncc1)c1cccc(OCCO)c1)c1cc(C(=O)OC)ccc1OC`, for which the z-score in test [1] was 1.06; in test [2] it was -0.0252 (inactive); in test [3], 0.585 (inactive); in [5], -0.988 (inactive); in test [6], -0.549 (inactive); in test [7] it was -0.232 (inactive). The z-score was -0.0622 (inactive) in test [8] and 0.15 in test [9]. For the same compound, the composite z-score in test [4] was -1.61 (inactive); in test [10], -0.0916.

For `O=C1C2C=CC(C(O)c3ccccc3)N(n3cnnc3)C2C(=O)N1Cc1ccccc1` (centres undefined), the z-score in [1] is -0.362; in test [2], -0.0402 (inactive); in [3], -0.468 (inactive); in test [5], 1.87 (inactive); in [6], -1.08 (inactive); in [7], -0.456 (inactive). In addition, the results for the z-score in test [8] and in test [9] were -1.03 (inactive) and -0.974, respectively. For the same compound, the composite z-score in test [4] was -1.03 (inactive); in [10], 0.23.

In the case of `COCCOC(=O)N1C(=O)[C@@]2(c3cc(C#CC4=CCCCC4)ccc31)[C@H](C(=O)NC[C@H](O)c1ccccc1)[C@H]1C(=O)O[C@H](c3ccccc3)[C@H](c3ccccc3)N1[C@@H]2c1ccc(OCCO)cc1`, the z-score in test [1] is 0.604; in test [2] it was 1.61 (inactive); in test [3] it was -1.68 (inactive); in test [5], 2.83 (inactive); in [6] it was 2.7 (inactive); in [7] it was -0.276 (inactive). Besides, the z-score in test [8] is 0.0077 (inactive); in test [9], -1.44. For the same compound, the composite z-score was -0.773 (inactive) in test [4] and -0.26 in test [10].

Turning to `O=C1C2C=CC(C(O)C#Cc3ccccc3)N(Nc3ccccc3)C2C(=O)N1c1ccccc1` (centres undefined), the z-score in test [1] was 0.198; in test [2], -3.55 (inactive); in [3] it was -0.279 (inactive); in test [5], 0.875 (inactive); in [6], 0.143 (inactive); in test [7], -0.169 (inactive). The values for the z-score in test [8] and in test [9] were -0.143 (inactive) and 0.0581, respectively. Besides, the composite z-score in [4] was -0.766 (inactive); in [10], -0.189.

Consider `Cc1ccc(N2C(=O)c3ccccc3[C@](C)(C(=O)NCC(C)C)[C@@H]2c2ccc(CO)cc2)nc1`, for which the z-score is 0.1 in test [1]; 0.726 (inactive) in test [2]; -0.558 (inactive) in [3]; 0.14 (inactive) in test [5]; 1.42 (inactive) in test [6]; 0.401 (inactive) in test [7]. The z-score in test [8] is -0.247 (inactive); in test [9], -0.481. Moreover, the composite z-score was 1.08 (inactive) in [4] and -0.0095 in test [10].

Regarding `C=C(CCCC)/C(=C/C[C@@H](OC(=O)c1ccncc1)c1cccc(OCCO)c1)c1cc(C(=O)OC)ccc1OC`, the z-score in test [1] was 1.02; in [2], 0.199 (inactive); in test [3], -0.73 (inactive); in [5], 1.05 (inactive); in [6] it was 0.0731 (inactive); in [7], 1.81 (inactive). The z-score in test [8] is 1.33 (inactive); in test [9], -0.647. For the same compound, the figures for the composite z-score in [4] and in test [10] were -0.757 (inactive) and 0.137, respectively.

As for `C=CC[C@]1(C(N)=O)N=C(c2ccc(OCCCO)cc2)O[C@H]1c1ccccc1CN=[N+]=[N-]`, the z-score was 0.394 in test [1]; -1.06 (inactive) in test [2]; 1.06 (inactive) in test [3]; -0.592 (inactive) in test [6]; 2.91 (inactive) in test [7]; 1.21 (inactive) in [8]. In [9], the z-score came to 1.1. Besides, the composite z-score in test [4] was 0.199 (inactive); in test [10], -0.16.

Consider `COCCOC(=O)N1C(=O)[C@@]2(c3cc(C#CCNC(N)=O)ccc31)[C@H](c1ccccc1OCCO)N1[C@H](c3ccccc3)[C@H](c3ccccc3)OC(=O)[C@H]1[C@@H]2C(=O)NC[C@H](O)c1ccccc1`, for which the z-score is 0.904 in [1]; 2.79 (inactive) in [2]; 0.335 (inactive) in [3]; 0.87 (inactive) in test [5]; 2.1 (inactive) in test [6]; 0.183 (inactive) in test [7]. Further, the figures for the z-score in [8] and in test [9] were -0.32 (inactive) and 0.152, respectively. For the same compound, the results for the composite z-score in [4] and in test [10] were 1.03 (inactive) and -0.0911, respectively.

With `CC(C)=C1C(=O)C(c2ccccc2)=C2CN3C(=O)N(CCc4ccccc4)C(=O)[C@]3(Cc3ccccc3)[C@H]21`, the z-score was -1.18 in test [1]; 0.66 (inactive) in [2]; -0.692 (inactive) in [3]; 0.178 (inactive) in test [5]; 0.071 (inactive) in test [6]; -0.652 (inactive) in test [7]. For the same compound, the values for the z-score in test [8] and in [9] were -0.295 (inactive) and -0.693, respectively. Besides, the composite z-score in test [4] was 0.223 (inactive); in test [10], -0.122.

Take `COCCOC(=O)N1C(=O)[C@@]2(c3cc(C#CCCO)ccc31)[C@H](c1ccc(OCCO)cc1)N1[C@H](c3ccccc3)[C@H](c3ccccc3)OC(=O)[C@H]1[C@@H]2C(=O)NC[C@H](O)c1ccccc1`: the z-score in test [1] is 0.542; in [2], 1.64 (inactive); in test [3], -0.149 (inactive); in test [5], 1.39 (inactive); in [6], 2.33 (inactive); in test [7] it was 0.0733 (inactive). In addition, the z-score in [8] was -0.534 (inactive); in test [9] it was 0.471. Moreover, the values for the composite z-score in [4] and in [10] were 1.06 (inactive) and 0.106, respectively.

The record behind these values is PubChem BioAssay.
